# Data as given in publication PMC7862700, “An all-to-all approach to the identification of sequence-specific readers for epigenetic DNA modifications on cytosine”.
# Experiments:
# Experiment in all cases: DAPPL (digital affinity profiling via proximity ligation, sequencing); 10 mM Tris-HCl pH 7.5, 50 mM NaCl, 1 mM DTT, 4% glycerol, room temperature, 30 min; GST-TFs on glutathione beads, 16-mer random dsDNA library, 0.1% formaldehyde crosslink after washing; high values mean tight binding
# FLI1 = target: T1, FLI1 (Homo sapiens, UniProt Q01543 1-452); settings: protein: recombinant; tags: N-terminal GST; dsDNA, one strand shown
# T1 sequence: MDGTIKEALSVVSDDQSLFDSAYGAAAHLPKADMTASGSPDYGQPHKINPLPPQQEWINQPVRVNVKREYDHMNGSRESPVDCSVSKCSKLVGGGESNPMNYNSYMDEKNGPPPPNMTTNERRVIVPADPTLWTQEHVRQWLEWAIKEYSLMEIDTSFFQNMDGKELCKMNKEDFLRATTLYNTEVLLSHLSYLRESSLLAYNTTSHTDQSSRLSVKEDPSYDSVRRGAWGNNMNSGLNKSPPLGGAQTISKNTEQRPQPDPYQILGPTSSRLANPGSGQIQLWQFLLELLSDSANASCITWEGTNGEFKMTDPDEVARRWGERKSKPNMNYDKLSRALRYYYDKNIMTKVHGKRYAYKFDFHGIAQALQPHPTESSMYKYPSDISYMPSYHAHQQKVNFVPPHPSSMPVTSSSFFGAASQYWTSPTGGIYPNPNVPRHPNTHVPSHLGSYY
# In short: (§1)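 In yeast, human transcription factors were expressed with a GST fusion, then pulled down on glutathione beads and given DNA barcodes. Pooled with a tag-only sample, they were exposed to 200 nmole of a 16-mer random double-stranded DNA library (Tris/NaCl/DTT/glycerol buffer, room temperature, 30 min), washed, crosslinked with 0.1% formaldehyde, proximity-ligated using BsaI/T4 ligase for 1 h at 37 °C, PCR-amplified and read on an Illumina NextSeq500. Each hexamer's frequency of reads for a factor, divided by the matching frequency for the tag-only sample, gives the binding signal.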
# ELK1 = target: T2, ELK1 (Homo sapiens, UniProt P19419 1-428); settings: protein: recombinant; tags: N-terminal GST; dsDNA, one strand shown
# T2 sequence: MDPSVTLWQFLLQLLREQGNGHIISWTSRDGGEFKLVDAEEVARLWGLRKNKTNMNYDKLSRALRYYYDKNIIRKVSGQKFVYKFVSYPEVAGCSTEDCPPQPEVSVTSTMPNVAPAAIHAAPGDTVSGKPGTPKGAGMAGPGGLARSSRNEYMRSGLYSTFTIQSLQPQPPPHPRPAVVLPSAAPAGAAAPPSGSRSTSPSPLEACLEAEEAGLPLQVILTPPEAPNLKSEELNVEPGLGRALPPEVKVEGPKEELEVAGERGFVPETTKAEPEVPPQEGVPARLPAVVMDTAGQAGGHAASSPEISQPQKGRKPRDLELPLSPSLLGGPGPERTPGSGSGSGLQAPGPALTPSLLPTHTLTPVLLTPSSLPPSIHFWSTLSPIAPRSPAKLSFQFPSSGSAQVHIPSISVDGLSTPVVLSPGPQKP
# In short: as §1
# GABPA = target: T3, GABPA (Homo sapiens, UniProt Q06546 1-454); settings: protein: recombinant; tags: N-terminal GST; dsDNA, one strand shown
# T3 sequence: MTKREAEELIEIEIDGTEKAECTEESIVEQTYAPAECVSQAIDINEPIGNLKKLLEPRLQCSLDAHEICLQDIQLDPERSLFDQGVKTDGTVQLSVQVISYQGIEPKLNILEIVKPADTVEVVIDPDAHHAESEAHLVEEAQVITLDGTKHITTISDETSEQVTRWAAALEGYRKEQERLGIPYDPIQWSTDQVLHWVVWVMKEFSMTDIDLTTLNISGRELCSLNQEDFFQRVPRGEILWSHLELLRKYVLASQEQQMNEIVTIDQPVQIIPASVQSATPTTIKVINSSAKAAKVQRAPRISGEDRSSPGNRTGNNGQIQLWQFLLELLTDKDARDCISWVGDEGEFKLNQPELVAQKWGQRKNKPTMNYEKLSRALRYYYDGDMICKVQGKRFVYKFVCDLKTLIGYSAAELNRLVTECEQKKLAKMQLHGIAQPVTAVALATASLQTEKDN
# In short: as §1
# ERG = target: T4, ERG (Homo sapiens, UniProt P11308 1-479); settings: protein: recombinant; tags: N-terminal GST; dsDNA, one strand shown
# T4 sequence: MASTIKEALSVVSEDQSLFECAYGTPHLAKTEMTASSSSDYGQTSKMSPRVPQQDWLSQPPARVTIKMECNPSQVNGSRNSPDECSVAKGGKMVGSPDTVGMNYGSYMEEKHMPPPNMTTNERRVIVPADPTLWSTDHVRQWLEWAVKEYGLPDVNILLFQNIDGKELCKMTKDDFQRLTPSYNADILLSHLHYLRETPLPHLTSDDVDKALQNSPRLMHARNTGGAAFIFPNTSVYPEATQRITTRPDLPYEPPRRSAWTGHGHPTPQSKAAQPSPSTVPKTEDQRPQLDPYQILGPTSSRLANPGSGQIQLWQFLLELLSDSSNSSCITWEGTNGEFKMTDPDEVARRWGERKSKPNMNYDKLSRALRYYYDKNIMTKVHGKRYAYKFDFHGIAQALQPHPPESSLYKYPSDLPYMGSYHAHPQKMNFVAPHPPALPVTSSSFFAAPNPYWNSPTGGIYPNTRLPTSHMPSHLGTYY
# In short: as §1
# ELF1 = ELF1 (Homo sapiens, UniProt P32519 1-619); settings: protein: recombinant; tags: N-terminal GST; dsDNA, one strand shown
# In short: as §1
# EHF = target: T5, EHF (Homo sapiens, UniProt Q9NZC4 1-300); settings: protein: recombinant; tags: N-terminal GST; dsDNA, one strand shown
# T5 sequence: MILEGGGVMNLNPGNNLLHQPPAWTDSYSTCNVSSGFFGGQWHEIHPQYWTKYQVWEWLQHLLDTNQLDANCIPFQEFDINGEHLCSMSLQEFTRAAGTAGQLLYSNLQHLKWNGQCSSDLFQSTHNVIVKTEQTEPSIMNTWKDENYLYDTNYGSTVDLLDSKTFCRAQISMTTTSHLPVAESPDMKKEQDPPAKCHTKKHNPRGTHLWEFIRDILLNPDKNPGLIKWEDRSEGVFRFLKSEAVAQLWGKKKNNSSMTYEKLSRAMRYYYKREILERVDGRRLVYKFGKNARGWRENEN
# In short: as §1
# SPI1 = SPI1 (Homo sapiens, UniProt P17947 1-270); settings: protein: recombinant; tags: N-terminal GST; dsDNA, one strand shown
# In short: as §1
# SPIB = SPIB (Homo sapiens, UniProt Q01892 1-262); settings: protein: recombinant; tags: N-terminal GST; dsDNA, one strand shown
# In short: as §1
# ELK3 = target: T6, ELK3 (Homo sapiens, UniProt P41970 1-407); settings: protein: recombinant; tags: N-terminal GST; dsDNA, one strand shown
# T6 sequence: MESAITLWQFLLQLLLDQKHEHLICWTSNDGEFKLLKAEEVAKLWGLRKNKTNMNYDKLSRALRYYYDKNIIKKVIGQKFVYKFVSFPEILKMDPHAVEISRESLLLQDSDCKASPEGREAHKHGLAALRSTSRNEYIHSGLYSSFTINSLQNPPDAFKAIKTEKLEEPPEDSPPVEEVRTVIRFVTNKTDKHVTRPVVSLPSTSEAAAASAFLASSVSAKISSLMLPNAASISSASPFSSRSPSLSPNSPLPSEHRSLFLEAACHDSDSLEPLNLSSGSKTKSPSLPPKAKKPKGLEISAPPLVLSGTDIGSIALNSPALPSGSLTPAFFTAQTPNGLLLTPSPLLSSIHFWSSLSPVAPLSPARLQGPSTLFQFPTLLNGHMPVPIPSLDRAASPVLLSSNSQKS
# In short: as §1
# FEV = target: T7, FEV (Homo sapiens, UniProt Q99581 1-238); settings: protein: recombinant; tags: N-terminal GST; dsDNA, one strand shown
# T7 sequence: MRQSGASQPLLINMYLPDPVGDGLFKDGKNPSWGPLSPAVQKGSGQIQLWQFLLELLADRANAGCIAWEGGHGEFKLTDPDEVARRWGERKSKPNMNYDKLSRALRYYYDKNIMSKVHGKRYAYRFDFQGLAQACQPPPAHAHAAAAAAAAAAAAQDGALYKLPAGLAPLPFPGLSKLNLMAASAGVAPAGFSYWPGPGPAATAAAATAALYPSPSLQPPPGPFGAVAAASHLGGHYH
# In short: as §1
# ETV5 = ETV5 (Homo sapiens, UniProt P41161 1-510); settings: protein: recombinant; tags: N-terminal GST; dsDNA, one strand shown
# In short: as §1
# HSF1 = HSF1 (Homo sapiens, UniProt Q00613 1-529); settings: protein: recombinant; tags: N-terminal GST; chain copies: 3; dsDNA, one strand shown
# In short: as §1
# SPIC = target: T8, SPIC (Homo sapiens, UniProt Q8N5J4 1-248); settings: protein: recombinant; tags: N-terminal GST; dsDNA, one strand shown
# T8 sequence: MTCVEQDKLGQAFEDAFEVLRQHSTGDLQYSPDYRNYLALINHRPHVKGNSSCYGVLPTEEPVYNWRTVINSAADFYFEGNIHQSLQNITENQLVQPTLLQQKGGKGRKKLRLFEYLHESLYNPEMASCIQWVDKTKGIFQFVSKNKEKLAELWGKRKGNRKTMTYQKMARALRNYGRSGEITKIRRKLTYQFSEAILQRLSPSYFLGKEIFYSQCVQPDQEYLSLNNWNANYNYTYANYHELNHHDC
# In short: as §1
# ELF4 = ELF4 (Homo sapiens, UniProt Q99607 1-663); settings: protein: recombinant; tags: N-terminal GST; dsDNA, one strand shown
# In short: as §1
# ELK4 = target: T9, ELK4 (Homo sapiens, UniProt P28324-2 1-405); settings: protein: recombinant; tags: N-terminal GST; dsDNA, one strand shown
# T9 sequence: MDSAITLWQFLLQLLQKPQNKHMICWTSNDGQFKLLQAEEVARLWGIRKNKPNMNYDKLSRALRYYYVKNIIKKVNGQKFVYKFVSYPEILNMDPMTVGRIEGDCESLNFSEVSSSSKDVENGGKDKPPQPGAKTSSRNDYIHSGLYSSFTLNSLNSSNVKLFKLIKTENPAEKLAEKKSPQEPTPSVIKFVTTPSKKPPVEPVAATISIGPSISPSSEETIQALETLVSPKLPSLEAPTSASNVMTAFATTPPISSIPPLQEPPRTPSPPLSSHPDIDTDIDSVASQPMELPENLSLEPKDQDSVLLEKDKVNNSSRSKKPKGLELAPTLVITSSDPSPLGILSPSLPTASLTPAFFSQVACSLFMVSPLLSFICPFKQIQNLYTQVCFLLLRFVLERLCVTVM
# In short: as §1
# ETV2 = target: T10, ETV2 (Homo sapiens, UniProt O00321 1-342); settings: protein: recombinant; tags: N-terminal GST; dsDNA, one strand shown
# T10 sequence: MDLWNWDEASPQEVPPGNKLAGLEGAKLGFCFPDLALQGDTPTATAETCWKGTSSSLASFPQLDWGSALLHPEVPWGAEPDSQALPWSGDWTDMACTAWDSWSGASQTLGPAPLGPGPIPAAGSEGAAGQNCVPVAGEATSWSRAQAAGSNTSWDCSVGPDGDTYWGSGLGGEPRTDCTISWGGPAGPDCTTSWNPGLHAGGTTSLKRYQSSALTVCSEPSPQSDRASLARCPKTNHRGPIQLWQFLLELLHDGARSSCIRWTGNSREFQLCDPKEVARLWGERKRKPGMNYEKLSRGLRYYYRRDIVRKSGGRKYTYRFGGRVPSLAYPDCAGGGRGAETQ
# In short: as §1
# ELF3 = target: T11, ELF3 (Homo sapiens, UniProt P78545 1-371); settings: protein: recombinant; tags: N-terminal GST; dsDNA, one strand shown
# T11 sequence: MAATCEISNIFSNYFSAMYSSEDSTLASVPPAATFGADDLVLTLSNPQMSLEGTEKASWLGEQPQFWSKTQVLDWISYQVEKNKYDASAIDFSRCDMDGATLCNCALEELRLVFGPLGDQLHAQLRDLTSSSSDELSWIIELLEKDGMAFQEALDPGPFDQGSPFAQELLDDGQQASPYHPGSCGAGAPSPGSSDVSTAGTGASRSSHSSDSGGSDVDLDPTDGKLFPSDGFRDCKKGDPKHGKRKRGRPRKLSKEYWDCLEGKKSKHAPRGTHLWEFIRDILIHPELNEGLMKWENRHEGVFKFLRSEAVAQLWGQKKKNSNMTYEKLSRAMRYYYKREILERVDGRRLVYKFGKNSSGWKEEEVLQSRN
# In short: as §1
# ETV1 = ETV1 (Homo sapiens, UniProt P50549 1-477); settings: protein: recombinant; tags: N-terminal GST; dsDNA, one strand shown
# In short: as §1
# Sequence of HSF1 (Q00613 whole entry): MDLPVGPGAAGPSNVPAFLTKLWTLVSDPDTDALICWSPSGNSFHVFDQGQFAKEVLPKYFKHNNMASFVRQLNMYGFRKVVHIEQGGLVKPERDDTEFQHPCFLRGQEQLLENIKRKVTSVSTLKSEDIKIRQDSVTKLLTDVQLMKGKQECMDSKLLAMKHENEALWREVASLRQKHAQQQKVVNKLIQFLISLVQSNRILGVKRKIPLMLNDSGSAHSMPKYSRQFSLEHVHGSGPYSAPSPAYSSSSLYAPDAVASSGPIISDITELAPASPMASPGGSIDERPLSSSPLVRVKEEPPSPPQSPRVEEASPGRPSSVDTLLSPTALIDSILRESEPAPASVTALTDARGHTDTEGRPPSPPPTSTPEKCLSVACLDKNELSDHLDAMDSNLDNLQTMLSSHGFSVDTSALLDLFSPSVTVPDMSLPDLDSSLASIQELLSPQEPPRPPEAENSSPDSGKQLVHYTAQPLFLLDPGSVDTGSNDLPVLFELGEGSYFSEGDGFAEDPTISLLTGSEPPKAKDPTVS
# Sequence of ELF4 (Q99607 whole entry): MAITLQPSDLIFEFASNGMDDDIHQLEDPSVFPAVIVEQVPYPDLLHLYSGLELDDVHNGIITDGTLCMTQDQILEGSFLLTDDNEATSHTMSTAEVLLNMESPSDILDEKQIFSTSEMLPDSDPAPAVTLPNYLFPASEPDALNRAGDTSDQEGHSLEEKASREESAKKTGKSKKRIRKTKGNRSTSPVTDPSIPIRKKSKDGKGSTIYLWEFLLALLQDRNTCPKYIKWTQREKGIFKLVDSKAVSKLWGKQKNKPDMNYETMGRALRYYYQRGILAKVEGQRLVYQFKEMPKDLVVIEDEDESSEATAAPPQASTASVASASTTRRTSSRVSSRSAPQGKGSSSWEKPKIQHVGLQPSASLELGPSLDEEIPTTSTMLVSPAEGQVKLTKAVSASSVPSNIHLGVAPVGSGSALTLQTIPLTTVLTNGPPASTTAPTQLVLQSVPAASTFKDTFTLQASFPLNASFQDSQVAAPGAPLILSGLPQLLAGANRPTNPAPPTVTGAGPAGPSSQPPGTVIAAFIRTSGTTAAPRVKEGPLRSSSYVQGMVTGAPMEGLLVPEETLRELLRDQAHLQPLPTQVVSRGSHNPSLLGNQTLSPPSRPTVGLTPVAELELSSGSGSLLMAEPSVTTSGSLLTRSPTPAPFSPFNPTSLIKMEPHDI
# Sequence of SPIB (Q01892 whole entry): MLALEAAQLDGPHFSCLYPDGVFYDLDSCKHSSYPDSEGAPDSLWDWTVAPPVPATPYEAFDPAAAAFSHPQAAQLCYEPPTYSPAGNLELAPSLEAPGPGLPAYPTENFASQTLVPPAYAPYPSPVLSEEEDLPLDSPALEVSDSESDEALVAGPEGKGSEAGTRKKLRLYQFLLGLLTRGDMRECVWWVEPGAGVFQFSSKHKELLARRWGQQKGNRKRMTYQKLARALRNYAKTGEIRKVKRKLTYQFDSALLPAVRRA
# Sequence of ELF1 (P32519 whole entry): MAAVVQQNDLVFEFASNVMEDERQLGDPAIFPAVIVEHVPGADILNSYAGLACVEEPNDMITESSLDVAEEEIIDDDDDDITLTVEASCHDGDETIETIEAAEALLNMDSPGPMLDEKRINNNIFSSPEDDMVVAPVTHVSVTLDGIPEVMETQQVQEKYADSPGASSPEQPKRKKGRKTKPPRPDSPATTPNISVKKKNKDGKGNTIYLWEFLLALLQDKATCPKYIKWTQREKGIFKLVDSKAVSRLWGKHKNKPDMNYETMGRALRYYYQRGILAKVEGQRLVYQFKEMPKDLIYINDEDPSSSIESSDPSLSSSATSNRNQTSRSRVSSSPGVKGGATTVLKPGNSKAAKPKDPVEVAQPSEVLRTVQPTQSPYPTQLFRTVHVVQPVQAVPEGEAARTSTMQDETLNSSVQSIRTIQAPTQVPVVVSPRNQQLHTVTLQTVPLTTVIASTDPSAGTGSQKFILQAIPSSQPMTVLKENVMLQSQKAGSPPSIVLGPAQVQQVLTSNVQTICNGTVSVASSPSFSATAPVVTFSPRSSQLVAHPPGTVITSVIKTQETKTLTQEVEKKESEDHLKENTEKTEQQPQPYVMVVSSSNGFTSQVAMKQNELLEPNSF
# Sequence of ETV1 (P50549 whole entry): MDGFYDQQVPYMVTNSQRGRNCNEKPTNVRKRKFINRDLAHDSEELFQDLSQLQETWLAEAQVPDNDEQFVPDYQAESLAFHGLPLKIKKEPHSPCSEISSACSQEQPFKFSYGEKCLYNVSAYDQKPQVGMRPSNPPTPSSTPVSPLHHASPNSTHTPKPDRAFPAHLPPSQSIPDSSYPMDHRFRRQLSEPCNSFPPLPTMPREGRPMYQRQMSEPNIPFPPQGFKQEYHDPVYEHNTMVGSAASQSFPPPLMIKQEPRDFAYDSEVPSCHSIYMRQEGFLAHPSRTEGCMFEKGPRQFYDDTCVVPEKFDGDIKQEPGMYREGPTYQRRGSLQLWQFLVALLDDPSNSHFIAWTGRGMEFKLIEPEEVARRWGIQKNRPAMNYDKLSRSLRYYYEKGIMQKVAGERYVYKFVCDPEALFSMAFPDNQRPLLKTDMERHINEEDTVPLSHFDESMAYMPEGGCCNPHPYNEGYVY
# Sequence of ETV5 (P41161 whole entry): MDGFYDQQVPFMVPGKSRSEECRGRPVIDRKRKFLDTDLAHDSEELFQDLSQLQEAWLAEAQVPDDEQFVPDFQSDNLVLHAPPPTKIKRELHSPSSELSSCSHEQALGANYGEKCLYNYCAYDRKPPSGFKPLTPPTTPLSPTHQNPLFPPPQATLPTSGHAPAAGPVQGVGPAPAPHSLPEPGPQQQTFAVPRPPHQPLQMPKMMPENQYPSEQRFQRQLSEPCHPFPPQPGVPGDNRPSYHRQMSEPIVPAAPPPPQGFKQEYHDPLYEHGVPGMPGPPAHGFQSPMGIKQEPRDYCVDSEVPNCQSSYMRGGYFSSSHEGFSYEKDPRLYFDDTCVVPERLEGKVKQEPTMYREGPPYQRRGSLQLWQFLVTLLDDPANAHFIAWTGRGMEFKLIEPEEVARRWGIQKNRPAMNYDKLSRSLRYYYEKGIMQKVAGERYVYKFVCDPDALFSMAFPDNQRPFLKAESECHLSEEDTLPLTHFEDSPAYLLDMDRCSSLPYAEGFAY
sequence,measurement,setting,value
CCATTC,binding signal,FLI1,"1.22 fold enrichment (6-mer frequency, TF over GST control)"
same,binding signal,ELK1,"1.09 fold enrichment (6-mer frequency, TF over GST control)"
same,binding signal,GABPA,"1.1 fold enrichment (6-mer frequency, TF over GST control)"
same,binding signal,ERG,"1.2 fold enrichment (6-mer frequency, TF over GST control)"
same,binding signal,ELF1,"1.17 fold enrichment (6-mer frequency, TF over GST control)"
same,binding signal,EHF,"1.07 fold enrichment (6-mer frequency, TF over GST control)"
same,binding signal,SPI1,"1.16 fold enrichment (6-mer frequency, TF over GST control)"
same,binding signal,SPIB,"1.09 fold enrichment (6-mer frequency, TF over GST control)"
same,binding signal,ELK3,"1.29 fold enrichment (6-mer frequency, TF over GST control)"
same,binding signal,FEV,"1.06 fold enrichment (6-mer frequency, TF over GST control)"
same,binding signal,ETV5,"1.11 fold enrichment (6-mer frequency, TF over GST control)"
same,binding signal,HSF1,"1.15 fold enrichment (6-mer frequency, TF over GST control)"
same,binding signal,SPIC,"1.14 fold enrichment (6-mer frequency, TF over GST control)"
same,binding signal,ELF4,"1.18 fold enrichment (6-mer frequency, TF over GST control)"
same,binding signal,ELK4,"1.22 fold enrichment (6-mer frequency, TF over GST control)"
same,binding signal,ETV2,"1.25 fold enrichment (6-mer frequency, TF over GST control)"
same,binding signal,ELF3,"1.05 fold enrichment (6-mer frequency, TF over GST control)"
same,binding signal,ETV1,"1.14 fold enrichment (6-mer frequency, TF over GST control)"
